# Columns and labels:
# Assay type in all cases: functional
# Plasmodium falciparum [1] = assay: GSK_TCMDC: Inhibition of Plasmodium falciparum 3D7 in whole red blood cells, using parasite LDH activity as an index of growth. Test compounds present at 2uM
# Plasmodium falciparum [2] = assay: GSK_TCMDC: Inhibition of Plasmodium falciparum Dd2 in whole red blood cells, using parasite LDH activity as an index of growth. Test compounds present at 2uM
# HepG2 = assay: GSK_TCMDC: Percent inhibition of human HepG2 cell line. Test compounds present at 10uM.
Compound,Inhibition (Plasmodium falciparum [1]) [%],Inhibition (Plasmodium falciparum [2]) [%],Inhibition (HepG2) [%]
CCCCCN1CCCC(CNS(=O)(=O)c2ccc(C(=O)Nc3ccc(C(F)(F)F)cc3)cc2)C1.O=C(O)C(F)(F)F (configuration not stated),94,0,51
COc1cc(Cc2cnc(N)nc2N)cc(OCCn2ccccc2=O)c1OC,97,0,4
FC(F)(F)c1ccc2[nH]c(-c3ccc(-c4ccc(CN5CCN(c6cnccn6)CC5)cc4)s3)nc2c1.O=C(O)C(F)(F)F,100,99,23
CCCCC(CC)C(=O)C(NC(=O)[C@H](CSC(c1ccccc1)(c1ccccc1)c1ccccc1)NC(=O)OC(C)(C)C)C(=O)OC (some centres not stated),88,31,8
COc1cc(NC2=C(c3ccccc3)C(=O)c3ccccc32)ccn1,96,96,7
CCCC(C(=O)OCCNC)(c1ccccc1)c1ccccc1.Cl,98,96,7
CC(C)CC1c2[nH]c3ccccc3c(=O)c2CN1C(=O)OC(C)(C)C (configuration not stated),97,96,2
Cl.Nc1nc(Nc2ccc(Cl)cc2)nc2ccccc12,100,21,6
CCc1cc2c(O)c([N+](=O)[O-])c(=O)oc2cc1OCCCCCOc1cc2oc(=O)c([N+](=O)[O-])c(O)c2cc1CC,99,0,11
Cc1ccc(C(=O)c2oc3ccc4c(C)cc(=O)oc4c3c2C)cc1,86,48,0
CC(=NNC(S)=NC(C)(C)C)c1ccccn1,99,100,63
Cc1cc(C)cc(Oc2c(C(F)(F)F)oc3c(CN4CC(C)OC(C)C4)c(O)ccc3c2=O)c1 (configuration not stated),89,54,5
Cc1ccc(C(O)CNc2ccnc(Nc3cccc(-c4csc(C)n4)c3)n2)cc1 (configuration not stated),92,31,17
COc1ccccc1C1CCN(C2CCC(NC(=O)/C=C/c3cc(C(F)(F)F)cc(C(F)(F)F)c3)CC2)CC1 (configuration not stated),92,21,31
Nc1nc(N)c2cc(N(Cc3ccccc3)Cc3ccccc3)ccc2n1,99,88,69
Cc1[nH]c(C)c(-c2ccc(OCCn3cnc(Cl)c3Cl)cc2)c(=O)c1Br,95,35,2
O=C(/C=C/c1ccc(Cl)c(Cl)c1)NCCCCCCN1CCCN(C(=O)Nc2ccc(C(F)(F)F)cc2)CC1,100,25,47
O=C(Nc1ccc(F)c(F)c1)c1ccc(CN2CCCN(Cc3cccc(O)c3)CC2)cc1.O=C(O)C(F)(F)F,92,57,43
CN1CCN(c2ccnc3ccc(NC(=O)c4ccc(Cl)c(Cl)c4)cc23)CC1,100,64,4
CN(C)CCn1c(N)c(-c2nc3ccccc3s2)c2nc(C#N)c(C#N)nc21,94,40,4
Cc1cc(C)c2oc(-c3cccc(NC(=O)c4ccc([N+](=O)[O-])o4)c3C)nc2c1,90,67,0
O=C(/C=C/c1ccc(Cl)c(Cl)c1)NCCCCCN1CCC(CCNC(=O)C2(c3ccc(Cl)cc3)CC2)CC1,91,16,96
O=C(CC(=O)Nc1cc(Cl)cc(Cl)c1)Nc1cc(Cl)cc(Cl)c1,95,96,0
CC(=O)Nc1cccc(C(=O)Nc2cccc(-c3ccc(-c4nc5cccc(C)c5[nH]4)cc3)c2)c1,95,12,29
Cc1ccc(-n2cc(CNCCc3nc(C)c[nH]3)c(-c3ccc(F)cc3)n2)cc1,86,12,15
CCCCc1cc(NCc2ccncc2)nc(Nc2ccc(C)cc2)n1,100,59,7
COc1ccc(CCC(C)(C)NCC(O)c2cccc(C(F)(F)F)c2)cc1 (configuration not stated),99,98,26
Cc1onc(-c2c(F)cccc2Cl)c1C(=O)Nc1ccccc1I,99,52,0
CC(C)NCc1ccc(-c2ccc(NC(=O)c3cccc(C#N)c3)cc2)cc1.O=C(O)C(F)(F)F,99,77,40

# Source: ChEMBL document CHEMBL1157539, “Thousands of chemical starting points for antimalarial lead identification” (Nature, 2010)
